# ± gives the standard deviation of the averaged measurements.
# Columns and labels:
# Assay in all cases: promoter activity interaction Z-score (Lux/OD deviation from empty-vector control); higher = stronger promoter induction by the compound
# [1] = tested on: E. coli BW25113 acrABp lux reporter
# Procedure, shortened: (§1)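 E. coli BW25113 (wild type or marA, soxS or rob deletion) carrying low-copy luxCDABE promoter reporters grew in 40 µl LB Lennox in 384-well plates at 37°C. Each compound was tested at four 1:2 dilutions in biological duplicates. OD600 and luminescence were read every 30 min for 12 h. Areas were taken over 0–8 h (wild type) or 1–9 h (mutants), and wells below 10% of median growth area were removed. The score is the Z-transformed residual of growth-normalised luminescence fitted against the empty-vector control.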
# [2] = tested on: E. coli BW25113 micFp lux reporter
# Procedure, shortened: as §1
# [3] = tested on: E. coli BW25113 ompFp lux reporter
# Procedure, shortened: as §1
# [4] = tested on: E. coli BW25113 robp lux reporter
# Procedure, shortened: as §1
# [5] = tested on: E. coli BW25113 soxSp lux reporter
# Procedure, shortened: as §1
# [6] = tested on: E. coli BW25113 tolCp lux reporter
# Procedure, shortened: as §1
# [7] = 0.073 µg/ml, genetic background: wild type
# [8] = 0.073 µg/ml, genetic background: ΔmarA
# [9] = 0.073 µg/ml, genetic background: Δrob
# [10] = 0.073 µg/ml, genetic background: ΔsoxS
# [11] = 0.15 µg/ml, genetic background: wild type
# [12] = 0.15 µg/ml, genetic background: ΔmarA
# [13] = 0.15 µg/ml, genetic background: Δrob
# [14] = 0.15 µg/ml, genetic background: ΔsoxS
# [15] = 0.29 µg/ml, genetic background: wild type
# [16] = 0.29 µg/ml, genetic background: ΔmarA
# [17] = 0.29 µg/ml, genetic background: Δrob
# [18] = 0.29 µg/ml, genetic background: ΔsoxS
# [19] = 0.58 µg/ml, genetic background: wild type
# [20] = 0.58 µg/ml, genetic background: ΔmarA
# [21] = 0.58 µg/ml, genetic background: Δrob
# [22] = 0.58 µg/ml, genetic background: ΔsoxS
smiles,measurement,setting,value
COc1cc(Cc2cnc(N)nc2N)cc(OC)c1OC [Trimethoprim],promoter activity interaction Z-score,[1]; [7],0.0131 ± 0.34
same,promoter activity interaction Z-score,[1]; [8],-0.307 ± 0.0077
same,promoter activity interaction Z-score,[1]; [9],-0.0611 ± 0.045
same,promoter activity interaction Z-score,[1]; [10],-0.429 ± 0.0073
same,promoter activity interaction Z-score,[1]; [11],0.297 ± 0.54
same,promoter activity interaction Z-score,[1]; [12],1.43 ± 0.76
same,promoter activity interaction Z-score,[1]; [13],0.162 ± 0.041
same,promoter activity interaction Z-score,[1]; [14],-0.000323 ± 0.14
same,promoter activity interaction Z-score,[1]; [15],0.6 ± 0.73
same,promoter activity interaction Z-score,[1]; [16],-0.763 ± 0.81
same,promoter activity interaction Z-score,[1]; [17],0.526 ± 0.19
same,promoter activity interaction Z-score,[1]; [18],0.701 ± 0.81
same,promoter activity interaction Z-score,[1]; [19],0.577 ± 0.46
same,promoter activity interaction Z-score,[1]; [20],-0.476 ± 0.038
same,promoter activity interaction Z-score,[1]; [21],1.39 ± 0.35
same,promoter activity interaction Z-score,[1]; [22],0.448 ± 0.78
same,promoter activity interaction Z-score,[2]; [7],0.711 ± 0.12
same,promoter activity interaction Z-score,[2]; [8],0.728 ± 0.027
same,promoter activity interaction Z-score,[2]; [9],0.665 ± 0.28
same,promoter activity interaction Z-score,[2]; [10],0.533 ± 0.23
same,promoter activity interaction Z-score,[2]; [11],1.86 ± 0.14
same,promoter activity interaction Z-score,[2]; [12],1.1 ± 0.14
same,promoter activity interaction Z-score,[2]; [13],1.29 ± 0.44
same,promoter activity interaction Z-score,[2]; [14],0.842 ± 0.36
same,promoter activity interaction Z-score,[2]; [15],2.75 ± 0.96
same,promoter activity interaction Z-score,[2]; [16],1.9 ± 0.074
same,promoter activity interaction Z-score,[2]; [17],2.28 ± 0.79
same,promoter activity interaction Z-score,[2]; [18],1.33 ± 0.41
same,promoter activity interaction Z-score,[2]; [19],0.997 ± 0.95
same,promoter activity interaction Z-score,[2]; [20],0.388 ± 0.61
same,promoter activity interaction Z-score,[2]; [21],1.15 ± 0.38
same,promoter activity interaction Z-score,[2]; [22],0.825 ± 0.16
same,promoter activity interaction Z-score,[3]; [7],-0.322 ± 0.3
same,promoter activity interaction Z-score,[3]; [8],-1.17 ± 0.5
same,promoter activity interaction Z-score,[3]; [9],-0.297 ± 0.54
same,promoter activity interaction Z-score,[3]; [10],-0.129 ± 0.65
same,promoter activity interaction Z-score,[3]; [11],0.109 ± 0.39
same,promoter activity interaction Z-score,[3]; [12],-0.477 ± 0.78
same,promoter activity interaction Z-score,[3]; [13],0.244 ± 0.7
same,promoter activity interaction Z-score,[3]; [14],0.51 ± 0.81
same,promoter activity interaction Z-score,[3]; [15],0.0831 ± 0.67
same,promoter activity interaction Z-score,[3]; [16],-1.9 ± 0.61
same,promoter activity interaction Z-score,[3]; [17],-0.0302 ± 1
same,promoter activity interaction Z-score,[3]; [18],0.395 ± 1.3
same,promoter activity interaction Z-score,[3]; [19],-0.896 ± 0.32
same,promoter activity interaction Z-score,[3]; [20],-0.897 ± 0.46
same,promoter activity interaction Z-score,[3]; [21],0.0886 ± 0.83
same,promoter activity interaction Z-score,[3]; [22],-1.15 ± 0.39
same,promoter activity interaction Z-score,[4]; [7],0.791 ± 0.3
same,promoter activity interaction Z-score,[4]; [8],0.875 ± 0.23
same,promoter activity interaction Z-score,[4]; [9],2.11 ± 0.058
same,promoter activity interaction Z-score,[4]; [10],0.238 ± 1.1
same,promoter activity interaction Z-score,[4]; [11],3.64 ± 0.82
same,promoter activity interaction Z-score,[4]; [12],3.37 ± 0.44
same,promoter activity interaction Z-score,[4]; [13],4.81 ± 0.7
same,promoter activity interaction Z-score,[4]; [14],2.16 ± 0.27
same,promoter activity interaction Z-score,[4]; [15],7.43 ± 2.3
same,promoter activity interaction Z-score,[4]; [16],5.16 ± 0.16
same,promoter activity interaction Z-score,[4]; [17],8.88 ± 0.31
same,promoter activity interaction Z-score,[4]; [18],5.55 ± 0.44
same,promoter activity interaction Z-score,[4]; [19],3.89 ± 0.063
same,promoter activity interaction Z-score,[4]; [20],4.6 ± 5.3
same,promoter activity interaction Z-score,[4]; [21],3.21 ± 0.23
same,promoter activity interaction Z-score,[4]; [22],2.01 ± 1.6
same,promoter activity interaction Z-score,[5]; [7],-0.0844 ± 0.22
same,promoter activity interaction Z-score,[5]; [8],0.118 ± 0.2
same,promoter activity interaction Z-score,[5]; [9],0.163 ± 0.18
same,promoter activity interaction Z-score,[5]; [10],-0.116 ± 0.24
same,promoter activity interaction Z-score,[5]; [11],0.261 ± 0.11
same,promoter activity interaction Z-score,[5]; [12],0.204 ± 0.1
same,promoter activity interaction Z-score,[5]; [13],0.486 ± 0.39
same,promoter activity interaction Z-score,[5]; [14],0.169 ± 0.29
same,promoter activity interaction Z-score,[5]; [15],0.521 ± 0.032
same,promoter activity interaction Z-score,[5]; [16],0.796 ± 0.022
same,promoter activity interaction Z-score,[5]; [17],0.986 ± 0.72
same,promoter activity interaction Z-score,[5]; [18],0.663 ± 0.23
same,promoter activity interaction Z-score,[5]; [19],1.34 ± 0.14
same,promoter activity interaction Z-score,[5]; [20],2.96 ± 0.38
same,promoter activity interaction Z-score,[5]; [21],2.69 ± 1.1
same,promoter activity interaction Z-score,[5]; [22],-0.0409 ± 0.74
same,promoter activity interaction Z-score,[6]; [7],0.67 ± 0.48
same,promoter activity interaction Z-score,[6]; [8],-0.632 ± 0.36
same,promoter activity interaction Z-score,[6]; [9],-0.116 ± 0.95
same,promoter activity interaction Z-score,[6]; [10],-0.559 ± 0.21
same,promoter activity interaction Z-score,[6]; [11],0.553 ± 0.46
same,promoter activity interaction Z-score,[6]; [12],-0.336 ± 0.28
same,promoter activity interaction Z-score,[6]; [13],0.749 ± 0.87
same,promoter activity interaction Z-score,[6]; [14],2.3 ± 2.1
same,promoter activity interaction Z-score,[6]; [15],1.84 ± 0.19
same,promoter activity interaction Z-score,[6]; [16],2.71 ± 0.84
same,promoter activity interaction Z-score,[6]; [17],1.92 ± 0.38
same,promoter activity interaction Z-score,[6]; [18],2.4 ± 1.6
same,promoter activity interaction Z-score,[6]; [19],1.85 ± 0.094
same,promoter activity interaction Z-score,[6]; [20],0.798 ± 2
same,promoter activity interaction Z-score,[6]; [21],1.4 ± 0.83
same,promoter activity interaction Z-score,[6]; [22],0.494 ± 0.71

# Reference: the supplement of paper PMC12282887
